From PubChem BioAssay AID1117280 (The Scripps Research Institute Molecular Screening Center, 2014) come the findings set out here.

Out of some 1,100 compounds screened, fewer than 10 were called active. The list is a sample of the results. Unmarked numbers belong to inactive results.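 Rule for the calls: active = mean activation above a set limit taken from the earlier primary screen (cut at about 11% in these data); inactive = the rest.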

The target of this assay is Transthyretin (Homo sapiens) (UniProt P02766). Nature of the assay: TTR transcription activators, retest, confirmation, cell-based, luminescence, SH-SY5Y, triplicate (AID 1117280).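 Note: 0% = DMSO-treated cells and 100% = recombinant Lucia luciferase without cells.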 The settings on record: SHSY5Y TTR promoter Gaussia luciferase, at 16.7 µM, stronger effect = higher value, 100% = purified Lucia enzyme wells, no cells.
On to `COC(=O)c1cnn2c(C(F)(F)F)cc(-c3ccco3)nc12`, for which the activation is -0.89%.
With `O=C(CCC(=O)c1cccs1)NCc1ccccc1` the figure was -0.16%; with `CCCCCc1ccc(-c2cn(Cc3ccc4ccccc4c3)nn2)cc1`, -0.98%; with `O=C(NCCCNC(=O)c1ccccc1Cl)c1cnccn1`, -0.49%.
`C(=N\n1cnnc1)/c1cccnc1`: the activation was 0.91%.
Regarding `Cc1cc(C)c(C#N)c(N2CCC(C(N)=O)CC2)n1`, the activation was -0.71%.
Then `O=S(=O)(NCc1ccccc1Br)c1ccccc1Br`, with -0.25%; and `O=C1c2cccc(OCC(=O)N3N=C(c4cccs4)CC3c3ccc(F)cc3)c2CCN1Cc1ccccc1` (stereo unspecified), with -0.93%.
With `CCOc1ccccc1NC(=O)COc1ccc(S(=O)(=O)N2CCCC2)cc1` the figure was 1.24%; with `CCOC(=O)c1cc(-c2ccc(Cl)s2)nc2c1c(C)nn2C`, 0.17%.
With `Cc1nc(-c2ccc(Cl)cc2)sc1C(=O)NN` the figure was 1.27%; with `Cn1cc(CN2CCCC(CO)C2)c(-c2ccc(Oc3ccccc3)cc2)n1` (stereo unspecified), 2.56%; with `Cc1cc(C)c2nc3nc(C)cc(C)c3c(N)c2c1`, 9.48%.
Take `O=C(NNC1=NCCC1)c1cccc(S(=O)(=O)N2CCCCC2)c1`: the activation is 0%.
With `COc1ccc(-c2oc3ncn(Cc4ccco4)c(=N)c3c2-c2ccc(OC)cc2)cc1` the figure was -0.27%; with `CC(C)(C)C1CCC(OC(=O)CCC(=O)Nc2ccccc2)CC1` (stereo unspecified), -1.07%; with `Cc1c(NS(=O)(=O)c2ccc(NC3CCCC3)c([N+](=O)[O-])c2)c(=O)n(-c2ccccc2)n1C`, -1.51%.
With `CCOc1ccc(N=C2NC(=O)S/C2=C\c2ccc(O)cc2)cc1` the figure was -2.11%; with `Cc1c(C#N)c(NC(=O)c2ccccc2)n(Cc2ccccc2)c1C`, 0.46%.
Then `O=C(O)C1OC(C(=O)O)C2C1C(F)(F)C2(F)F` (stereo unspecified), with 0.77%; and `COc1cc(N2C(=O)CC3(CCCC3)CC2=O)cc(OC)c1OC`, with 0.03%; and `Nc1nc(SCC(=O)Nc2ccc(Cl)c([N+](=O)[O-])c2)n[nH]1`, with 0.36%.
For `Cc1ccccc1/[N+]([O-])=C/c1ccncc1`, the activation was 0.64%.
Turning to `COc1ccccc1N1CCN(Cc2cc(OC)c3c(c2)OCO3)CC1`, the activation was 1.03%.
With `O=C(NC(=O)c1ccccc1N1CCCCC1)Nc1ccc(Br)cc1` the figure was 0.23%; with `O=C(CS(=O)(=O)c1ccccc1)Nc1ccc(S(=O)(=O)Nc2ccccn2)cc1`, -0.26%; with `O=C(Nc1ccccc1C(=O)N1CCCCCC1)c1ccccc1Cl`, 0.38%.
Then `CCOC(=O)c1c(-c2ccccc2)oc2ccc(OCC(N)=O)cc12`, with -0.6%; and `O=C(O)Cn1c(Cc2ccccc2)nc2ccccc21`, with -0.81%.
With `Cc1ccc(CN2CCCOCCS2(=O)=O)cc1` the figure was 0.01%; with `Cc1cccc(C)c1NC(=O)CN1C(=O)C(C)Oc2ccccc21` (stereo unspecified), -0.02%.
As to `Cc1cccc(N2C(=O)CC(SC(N)=Nc3ccccc3)C2=O)c1` (stereo unspecified), the activation was -0.45%.
With `C=C1C(C(C)C)N(C)C2=NC(c3ccccc3)CC(=O)N12` (stereo unspecified) the figure was 0.07%; with `O=C(NNC(=O)c1cc(S(=O)(=O)N2CCCCC2)ccc1Cl)c1ccccc1O`, 0.18%.
Then `COc1ccc(C2c3ccc(O)cc3Oc3ncn(CCCO)c(=N)c32)cc1OC` (stereo unspecified), with -0.83%; and `O=C(Nc1cccc(O)c1)c1ccc(C(=O)c2ccccc2)o1`, with -1.44%.
With `CCCCOCCCNC(=O)C[C@H]1C[C@@]2(C(=O)OC)C(=C[C@H](C(C)(C)C)O[C@@H]2C)N(CCc2ccc(OC)c(OC)c2)C1=O` the figure was -0.4%; with `COc1ccc(S(=O)(=O)NCC(=O)NCc2cc(=O)n(C)c(=O)n2C)cc1F`, -0.18%; with `N#Cc1cccc(CN2CCC(=O)N(CCO)CC2)c1`, 0.71%.
As to `CCCCN(C)CCNC(=O)C1CCCN(S(=O)(=O)c2cccc3nsnc23)C1` (stereo unspecified), the activation is 0.58%.
With `CCCCc1cc(=O)oc2cc(C)cc(OCc3nn[nH]n3)c12`, the activation is 0.29%.
With `Brc1ccc(/C=N/N2CCN(C3c4ccccc4-c4ccccc43)CC2)s1`, the activation is -0.21%.
Then `COc1cccc(-c2cnc(C(O)c3ccccc3OC)[nH]2)c1` (stereo unspecified), with -0.09%; and `N=c1ccn(CC(=O)NC(N)=O)c2ccccc12`, with 11.7% (active); and `CSCCC(NC(N)=O)C(=O)N(C)CC(=O)Nc1ccc(C)cc1` (stereo unspecified), with -0.85%.
Then `O=S(=O)(NCCCN1CCOCC1)c1ccc(F)c(Cl)c1`, with 1.67%; and `CCOc1ccc(NC(=O)COc2ccc(S(=O)(=O)N3CCCC3)cc2)cc1`, with -0.08%.
Then `C/C(CC(=O)Nc1ccc(N(C)C)cc1)=N\NC(=O)c1ccccc1F`, with 0.83%; and `CC(C)NC(=O)c1ccc(Sc2ccccc2)c([N+](=O)[O-])c1`, with -0.62%.
For `COc1cc(C(C)=O)ccc1OC(C)C(=O)Nc1ccc(S(=O)(=O)N2CCCC2)cc1` (stereo unspecified), the activation is 0.49%.
Turning to `C[C@H](NC(=O)C1CCN(S(=O)(=O)c2ccccc2)CC1)C(=O)NCc1ccccc1`, the activation was -0.18%.
